# Measurements taken from ChEMBL document CHEMBL3988442, “University of Dundee, Small-Polar-MMV Screening Library” (2021).
# Tests used:
# [1] = target: T1, Aspartate--tRNA(Asp/Asn) ligase (Mycobacterium tuberculosis (strain ATCC 25618 / H37Rv)) (UniProt P9WFW3); test: Assay for Asp RNA synthetase-1 from Mycobacterium tuberculosis; assay type: functional; set-up: scale not given: direction of the effect not stated beside the values; conditions: 30 µM; also: in the data most compounds retested in dose-response had high values
# T1 sequence (whole entry): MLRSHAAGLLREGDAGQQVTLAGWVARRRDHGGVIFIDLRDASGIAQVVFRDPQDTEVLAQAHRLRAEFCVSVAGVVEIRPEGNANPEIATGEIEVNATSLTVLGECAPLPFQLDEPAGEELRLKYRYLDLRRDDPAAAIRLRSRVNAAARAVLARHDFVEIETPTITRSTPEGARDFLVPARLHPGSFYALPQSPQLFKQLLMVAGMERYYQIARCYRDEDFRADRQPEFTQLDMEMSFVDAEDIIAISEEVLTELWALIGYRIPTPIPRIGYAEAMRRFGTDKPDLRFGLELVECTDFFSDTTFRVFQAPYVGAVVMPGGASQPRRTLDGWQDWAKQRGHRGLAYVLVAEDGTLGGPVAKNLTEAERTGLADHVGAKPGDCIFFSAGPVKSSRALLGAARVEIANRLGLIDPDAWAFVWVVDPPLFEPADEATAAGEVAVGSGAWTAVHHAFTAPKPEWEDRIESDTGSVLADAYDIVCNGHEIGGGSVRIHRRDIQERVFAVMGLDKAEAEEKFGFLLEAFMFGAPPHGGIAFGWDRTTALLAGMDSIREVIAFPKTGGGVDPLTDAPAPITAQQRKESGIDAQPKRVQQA
# [2] = target: Shiga toxin 2 (Escherichia coli O157:H7) (UniProt P09385+P09386); test: E. coli 0.157:H7 Shiga Toxin SOP - stx2 screening assay; assay type: functional; set-up: scale not given: direction of the effect not stated beside the values; conditions: 30 µM
Compound,Percent Effect [1] [%],Percent Effect [2] [%]
Cc1cc(C[S+]([O-])CC(=O)NCC(C)C)no1 (stereo not given),-2.03,4.91
CCS(=O)(=O)N1CCC[C@]2(C(=O)N(C)C)CN(c3ccccn3)C[C@@H]2C1,0.903,-10.3
O=C(c1nc(COc2ccc3c(c2)OCO3)no1)N1CCCC1,6.21,-63.7
COc1ccccc1-c1noc(CN2CCCC2Cn2cccn2)n1 (stereo not given),-7.54,21.6
CS(=O)(=O)N1CCCCCC1C1CCN(c2ncccn2)CC1 (stereo not given),-3.75,24.4
Cc1ncsc1C(=O)N(C)Cc1cccc(Cl)c1,-1.26,17.9
CCn1ccnc1CN1CCN(CCOc2cccc(C#N)c2)CC1,-0.322,-9.38
CC(=O)Nc1ccc(-n2ccc3nc(N4CCCC4)ncc3c2=O)cc1,4.09,-9.95
CC(=O)c1cc(CC(=O)NCc2ccc(F)cc2)cs1,1.48,-11.3
CC(C)c1ccc(O)c(C(=O)N2CCN(Cc3cscn3)CC2)c1,-0.175,-7.95
Cc1ccc(C(=O)N2CCN(CC(O)c3ccc(F)cc3)CC2)s1 (stereo not given),0.567,32.2
N#Cc1c(C2CC2)cc(-c2ccc(O)cc2)nc1N,-1.42,15.9
CC(NC(=O)N1CCN(CCc2ccccc2)CC1)c1nncn1C (stereo not given),-7.6,-13.8
COCc1cnc2n1CCN(C(=O)C1=CCCCC1)C2C (stereo not given),-0.348,-61.5
Cc1nn(C)c(C)c1NC(=O)CN1CCc2c(nc(C3CC3)n2C)C1,-0.703,-17.4
CCN(Cc1cccc(Cl)c1)Cn1nc(C)c2c(C)onc2c1=O,-2.62,21.7
CCC1c2cccn2CCN1C(=O)c1ccc2nonc2c1 (stereo not given),4.26,-4.14
CCOc1ccc(C2CC(=O)Nc3c2c(=O)nc2sccn32)cc1 (stereo not given),0.813,-16.9
CN(Cc1ccc(Cl)c(Cl)c1)C(=O)CNC(N)=O,0.719,10.2
O=C(c1ccco1)N1CCC2(CCOC2)C1 (stereo not given),2.53,-46.7
Cn1cc(C(=O)NC[C@@H]2OC[C@H]3CN(Cc4ccco4)CC[C@H]32)cn1,-0.729,-33.5
Cc1nc(CN2CCC3(CCCN(Cc4cnn(C)c4)C3)C2=O)cs1 (stereo not given),-3.23,-23.7
CCc1c(C(=O)NC2CCS(=O)(=O)C2)cnn1-c1ccc(F)cc1 (stereo not given),-1.69,9.21
CCCc1nc(NCCCO)c2c(n1)c(C)nn2CC,-5.08,-4.19
Cc1cccc2c1cnn2CCC(=O)NCC(=O)N(C)C,-1.19,-22.2

Compound,Percent Effect [1] [%],Percent Effect [2] [%]
CCC(=O)N1CCc2[nH]cnc2C12CCN(C(=O)CCS(C)(=O)=O)CC2,-0.836,9.19
CCCn1ncc(CN2C[C@@H]3CCCN3C[C@@H]2CCSC)c1C,-1.92,-13.3
CS(=O)(=O)N1CCCC12CCCN(S(=O)(=O)c1ccc(F)cc1)C2 (stereo not given),-6.05,7.82
O=C(c1ccc(F)cc1F)N1CC[C@H](O)[C@@H](N2CCOCC2)CC1,0.28,-21.2
c1cnn(C2CN(Cc3nc(-c4ccsc4)no3)C2)c1,-1.81,23
CN(C(=O)CCNC(=O)NC1CCCCC1)c1ccccc1,-1.38,4.9
Cc1nn(C)c(Cl)c1C1CCCN1C(=O)c1nccnc1N (stereo not given),-0.929,22.4
CNS(=O)(=O)c1ccc(CNC(=O)NCC2CCOC2)cc1 (stereo not given),-4.9,25.4
CCCc1noc(CN2CCCC2c2ccsc2)n1 (stereo not given),-3.91,0.761
Cn1c(Cn2ccnc2)nnc1C1CCCN(C2CCCCC2)C1 (stereo not given),-2.02,-14.9
Cc1occc1C(=O)N1CCC2(CC1)NC(=O)CC2c1cnn(C)c1 (stereo not given),-0.199,-2.15
CC(C)CN1C[C@H]2CCN(c3ncccn3)CC[C@H]2S1(=O)=O,2.71,-33
COC(=O)c1sccc1S(=O)(=O)NCC1(O)CCOc2ccccc21 (stereo not given),-2.1,6.1
c1cnc(N2CCC3(CCN(Cc4ccncc4)CC3)CC2)nc1,-2.46,1.18
CC(C)COCC(NC(=O)c1cc[nH]n1)c1ccco1 (stereo not given),7.45,9.69
c1ccc(-c2cc(CN3CCC(c4ccn[nH]4)CC3)on2)cc1,2.46,-49.6
CS(=O)(=O)NC[C@]12COC[C@H]1CN(C(=O)c1ccccc1)C2,-2.14,-16.8
COCCN1CCCN(C(=O)NC(C)Cn2ccnc2)CC1 (stereo not given),-1.32,-14.7
Cc1cc(C)n(C2CCCN(C(=O)Cc3csc(C)n3)C2)n1 (stereo not given),-6.85,5.9
O=C(c1cccc(OC2CCCC2)c1)N1CCCC(n2cncn2)C1 (stereo not given),-0.0372,16.8
CCCNC(=O)C1CCN(Cc2csc(C(C)(C)C)n2)CC1,-0.628,7.25
O=C(NCC1CC1)C1CCC2(CCN(C(=O)c3ccccn3)CC2)O1 (stereo not given),-1.39,1.47
Cc1nn(C)c(C)c1C(=O)N1CCOCC1CC(=O)c1ccco1 (stereo not given),1.17,-5.88
CCOC1COC2(CCN(Cc3ccc4c(c3)OCO4)CC2)C1 (stereo not given),-3.53,-2.45
Cc1cn[nH]c1C1CCCCN1C(=O)CCN1CCCCCC1 (stereo not given),8.57,28.2

Compound,Percent Effect [1] [%],Percent Effect [2] [%]
CC1CN(CC(=O)Nc2cccnc2)CCN1c1nccs1 (stereo not given),0.466,7.04
CSc1ncccc1C(=O)NCc1ccc(CS(=O)(=O)NC(C)C)cc1,4,6.55
CCc1nc(C)c(C(=O)NCCN2CCC(C)CC2)s1,-0.879,-68.3
Cc1ccc(C(C)NC(=O)Cc2c(C)nc3c(c2C)c(=O)[nH]n3C)o1 (stereo not given),18.6,-15.3
CC(C)COCC(NC(=O)c1cccnc1)c1ccco1 (stereo not given),2.37,21
CN(c1ccncn1)C1CC2(CCN(C(=O)c3cccs3)C2)C1 (stereo not given),-6.21,-35.5
C[C@@H]1CN(C(=O)c2cccs2)C[C@]12CCN(CCN(C)C)C2=O,-0.228,-8.44
COCCO[C@@H]1C[C@H]2CN(C(=O)c3cnccn3)CCN2C1,6.43,-13
CS(=O)(=O)c1ccc(OCCNCc2cccc(F)c2)cc1,-5.13,-38.6
O=C1COC2(CCN(Cc3ccc(F)cc3)CC2)CN1,0.549,11.4
Cc1nnc(N2CC[C@H]3C[C@@H](C(=O)NC4CCCC4)O[C@H]3C2)s1,0.29,-4.68
Cc1cc(C(=O)N2CCc3nnc(N(C)C)cc3C2)c(C)n1C1CC1,0.451,-0.445
Cc1nc(COCc2cnc3n2CCN(C2CCC2)C3C)cs1 (stereo not given),-4.78,-5.21
Cc1cc(C(=O)N2CCC(c3nccn3Cc3ccncc3)CC2)no1,10.1,4.34
CCOC(=O)CCC(=O)NC(C)c1ccc(NC(=O)CC)cc1 (stereo not given),-8.03,-0.224
Cc1cc(C)n(CC2CN(CCOc3cccc(C#N)c3)CCO2)n1 (stereo not given),4.21,33
CC(C)CC(=O)N1CCc2nc(N3CCOCC3)nc(NC(C)C)c2C1,-3.63,6.88
Cc1cc(C)n(CC2CCCN2C(=O)c2cnn(C)c2C2CC2)n1 (stereo not given),1.84,1.91
COCCCNc1nccc(-c2c[nH][nH]c2=O)n1,6.51,-55.9
O=C(c1ccno1)N1CCC2(CC1)C(=O)N(CC1CC1)c1ccccc12,-0.569,-1.25
Cc1nc(CN2C(=O)COC3(CCN(Cc4nccs4)CC3)C2C)cs1 (stereo not given),-2.21,-29.4
CCN1C(=O)CCC12CCCN(Cc1nccs1)CC2 (stereo not given),2.52,1.68
CCc1nc(C)c(C(=O)NCCN2CCN(C(C)=O)CC2)s1,0.0694,-21.7
CN1CCN(c2cc(CNC(=O)c3ccc(=O)n(C)c3)ccn2)CC1,-4.9,-0.684
COc1cccc(C2CCCN2Cc2nc3c(cnn3C)c(=O)[nH]2)c1 (stereo not given),-4.03,-6.96

Compound,Percent Effect [1] [%],Percent Effect [2] [%]
O=C(CN1CCCS1(=O)=O)NCCOc1ccc2c(c1)CCC2,-5.23,9.97
O=C1CO[C@@H]2CN(CC3CCOCC3)C[C@H]2N1CC1CC1,14.8,5.99
COc1cc2nc3n(c(=O)c2cc1OC)CCN(C(C)=O)CC3,-0.551,17
COCCN(Cc1ccoc1)C(=O)c1c(F)cccc1Cl,-3.31,5.86
Cn1cc(CN2CCOCC3(C2)CN(c2ccccc2)C(=O)CO3)cn1 (stereo not given),5.42,4.18
NC(=O)C1CCN(CCc2ccc(NC(=O)C3CCC3)cc2)CC1,3.99,-2.25
Cn1cccc1C(=O)N[C@@H]1CN(CC2CC2)[C@@H]2COC[C@@H]21,1.28,-3.7
CCc1n[nH]c(C2CN(Cc3nccn3CC)CCO2)n1 (stereo not given),1.7,-10.4
COCc1cccc(NC(C)C(=O)N(C)Cc2cccc(F)c2)c1 (stereo not given),-0.296,-8.46
Cc1cc(CN(C)C(=O)NCC(C)N2CCc3ccccc32)no1 (stereo not given),-1.27,-6.14
Cc1cccc(CN2CCC3(CCN(Cc4ccccn4)C3)C2=O)c1 (stereo not given),0.956,-19.6
Cc1cccc(COC[C@H]2CC[C@H]3[C@H](CCN3C(=O)CC3CC3)O2)n1,-1.43,1.2
CC(C)CN1C[C@@H]2CN(C(=O)[C@H]3CCCO3)C[C@@H]2C1=O,1.02,-18.1
CC(C)CN(Cc1nc2c(cnn2C)c(=O)[nH]1)C(C)C,-2.77,0.929
CS(=O)(=O)NCc1nnc2n1CCN(CC1CC1)C2,2.77,4.81
CCN(C(=O)COC)C(c1cccnc1)c1cc(C)cc(C)c1 (stereo not given),1.28,-51.4
Cc1n[nH]c(C)c1C1COCCN1C(=O)c1ccccc1 (stereo not given),2.68,-26
Cc1ccc(C(=O)NC2CCN(Cc3noc(CC(C)C)n3)CC2)s1,7.55,-63.2
CNS(=O)(=O)c1cccc(CNC(=O)c2c(C)oc(C)c2C)c1,-7.7,-67.3
Cc1c(O)oc(-c2ccc(Br)cc2)nc1=O,-1.84,-45.4
Cc1nn(C)c(C)c1C1CCCN1C(=O)c1ccc(CN(C)C)cc1 (stereo not given),-2.88,-14
Nc1nccc(-c2c[nH]nc2C2CCCCC2)n1,6.92,-26.9
COc1ccnc(N2CCN(CC(=O)N3CCOCC3)CC2)n1,-1.91,26.3
COCCN1CCN(Cc2cccc(OCC(N)=O)c2)CC1C (stereo not given),-6.54,-6.57
Cc1ccc(C(=O)N2CC[C@@H]3[C@H]2CCC(=O)N3c2ccccc2)o1,-6.1,-13
